# Among all 310,000 compounds or so, about 14,000 (4.5%) showed an effect of 50% or more. The effect is printed as a negative number. What follows is part of a selection rich in strong results, with near analogues and random picks from the rest.
# Target: human ether-à-go-go-related gene (hERG) potassium channel (human, UniProt Q12809)
# Test: primary screen, population patch clamp on CHO cells stably expressing hERG; higher = less effect of the substance
# 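Further: peak tail current of the secondary pulse compared with the same well before compound.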
# Sequence of human ether-à-go-go-related gene (hERG) potassium channel (Q12809 whole entry, looked up): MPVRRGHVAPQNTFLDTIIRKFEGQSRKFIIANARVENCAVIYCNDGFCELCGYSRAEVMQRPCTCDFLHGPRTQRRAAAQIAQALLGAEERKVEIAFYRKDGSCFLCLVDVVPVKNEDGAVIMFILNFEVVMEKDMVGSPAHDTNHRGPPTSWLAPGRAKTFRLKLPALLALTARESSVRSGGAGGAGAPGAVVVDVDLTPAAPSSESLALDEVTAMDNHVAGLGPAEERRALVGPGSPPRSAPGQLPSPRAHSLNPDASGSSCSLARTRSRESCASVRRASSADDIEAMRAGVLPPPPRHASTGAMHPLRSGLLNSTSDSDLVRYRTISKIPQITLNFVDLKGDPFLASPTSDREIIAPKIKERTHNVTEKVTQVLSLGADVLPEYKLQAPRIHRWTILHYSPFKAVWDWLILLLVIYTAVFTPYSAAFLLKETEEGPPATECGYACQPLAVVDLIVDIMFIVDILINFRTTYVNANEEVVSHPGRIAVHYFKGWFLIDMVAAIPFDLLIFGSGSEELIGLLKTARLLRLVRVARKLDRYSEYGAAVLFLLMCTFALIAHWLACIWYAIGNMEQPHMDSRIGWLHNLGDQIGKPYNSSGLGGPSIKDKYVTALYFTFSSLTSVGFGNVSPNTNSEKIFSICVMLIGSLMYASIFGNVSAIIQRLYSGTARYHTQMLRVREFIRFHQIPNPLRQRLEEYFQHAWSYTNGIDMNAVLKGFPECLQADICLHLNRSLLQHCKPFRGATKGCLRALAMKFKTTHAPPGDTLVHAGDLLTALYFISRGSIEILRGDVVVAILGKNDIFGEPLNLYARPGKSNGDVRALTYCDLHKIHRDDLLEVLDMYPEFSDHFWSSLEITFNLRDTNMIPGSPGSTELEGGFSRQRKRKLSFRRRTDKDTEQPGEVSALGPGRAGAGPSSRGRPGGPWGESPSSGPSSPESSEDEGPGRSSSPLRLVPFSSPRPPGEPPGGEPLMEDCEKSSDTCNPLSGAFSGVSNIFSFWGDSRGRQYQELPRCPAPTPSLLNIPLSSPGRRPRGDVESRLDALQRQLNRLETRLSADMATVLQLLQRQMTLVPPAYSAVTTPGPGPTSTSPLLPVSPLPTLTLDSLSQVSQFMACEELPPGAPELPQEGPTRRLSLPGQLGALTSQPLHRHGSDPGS
row,SMILES,"hERG current change (%, negative = inhibition) at 10uM [%]"
1,O=C(COc1ccc(-c2ccccc2)cc1)N1CCCC1,-54.5
2,COc1cccc(NC(=S)NCCCN2CCOCC2)c1,16.7
3,O=C(O)C(=O)O.O=[N+]([O-])c1cccc(CN2CCN(Cc3ccco3)CC2)c1,-4.34
4,CN(C)CCCN1C(=O)c2cccc3cccc(c23)C1=O,-16
5,Cc1ccc(NC(=O)N(Cc2cccnc2)Cc2ccco2)cc1C,-27.2
6,Cc1ccc(S(=O)(=O)N(C)c2ccc(OCC(=O)Nc3nc(-c4ccccc4)cs3)cc2)cc1,14.3
7,Cc1ccc2nc(-c3cccnc3)c(NC3CCCC3)n2c1,-19.7
8,CCN(CC)c1ccc(CNc2nnnn2C)cc1,19.3
9,Cc1cc2cc(CN(Cc3ccco3)C(=O)NCc3ccccc3)c(=O)[nH]c2cc1C,-6.54
10,O=C(N/N=C/c1cccc2ccccc12)c1cccs1,20.7
11,Cc1c(C)c2cc(Cl)c(OCC(=O)N3C[C@H]4C[C@@H](C3)c3cccc(=O)n3C4)cc2oc1=O,1.78
12,CN(C)/C=C1\SC(=S)N(c2ccc(Br)cc2)C1=O,-4.75
13,COc1ccc(Nc2nc3[nH]c(=O)cc(O)c3s2)cc1,14.2
14,CCOC(=O)C1(Cc2cccc(F)c2)CCN(Cc2cnc(C)s2)CC1,-2.73
15,CN(C)S(=O)(=O)c1cccc(C(=O)NCc2ccco2)c1,10.7
16,Cc1ccc(C(c2sc3nc(C)nn3c2O)N2CCN(c3ccc(F)cc3)CC2)cc1 (centres unmarked),-65.2
17,COc1ccccc1NC(=O)N(Cc1ccco1)Cc1cc2ccc(C)c(C)c2[nH]c1=O,8.85
18,CC(C)(C)c1ccc(OCC(=O)O)cc1,17.9
19,O=C(Nc1c2c(nn1-c1ccccc1)CS(=O)C2)c1ccco1 (centres unmarked),7.5
20,O=C(Nc1nc(-c2ccc(F)cc2)cs1)c1cccc(N2C(=O)CCC2=O)c1,9.67
21,O=C1OC(CC(=O)N(Cc2nnc(-c3ccccc3Cl)o2)C2CC2)c2ccccc21 (centres unmarked),-40.3
22,CC1(C)Cc2c(cnn2-c2ccccc2)C(NC(=O)CCN2CCCC2=O)C1 (centres unmarked),6.21
23,CC(=O)Nc1c(O)nc(C)[nH]c1=O,6.51
24,Cc1ccccc1OCC(=O)Nc1cc(Cl)ccc1Oc1ccccc1,0.121
25,CC(NC(=S)NC1CCCCC1)c1ccc(C(C)(C)C)cc1 (centres unmarked),10.6

row,SMILES,"hERG current change (%, negative = inhibition) at 10uM [%]"
1,Cc1ccc(S(=O)(=O)Nc2cccc(C(=O)NCC3(N4CCCCC4)CCCCC3)c2)cc1F,-82.6
2,CN(Cc1ccccc1)Cc1nc2c(c(=O)n(C)c(=O)n2C)n1CCc1ccccc1,-48.3
3,O=C(Cc1ccc(Br)cc1)N1CCN(C(=O)c2ccccc2)CC1,-30.1
4,Cc1ccc(S(=O)(=O)N2CCC3(CC2)CC(=O)c2ccccc2O3)cc1,-25.7
5,COc1ccccc1CN1CCN(Cc2nc(Cc3ccccc3)no2)CC1,-36
6,CC(OC(=O)c1ccc2ncsc2c1)C(=O)N1CCCC1 (centres unmarked),-56.9
7,COc1ccc(-c2c(C#Cc3ccsc3)c3cc(-c4ccc5[nH]ccc5c4)ccc3n2C)cc1,24.1
8,Cc1cc(-c2ccc(C)c(S(=O)(=O)N3CCN(c4ccc([N+](=O)[O-])cc4)CC3)c2)on1,-67.8
9,CN1CCN(S(=O)(=O)c2cccc(C(=O)N(C)Cc3cccs3)c2)CC1,-7.83
10,COc1ccc(/C=N/NC(=O)c2ccccc2F)cc1CN1CCN(c2ccc(F)cc2)CC1,-76.2
11,O=C(CN1CCN(Cc2ccccc2)CC1)Nc1ccc(F)c(F)c1.O=C(O)C(=O)O,-57.1
12,Cc1sc2nc(C3CC3)nc(N3CCN(C(=O)c4ccc(F)cc4)CC3)c2c1C.Cl,-69.8
13,CCCc1[nH]nc2c1C1(C(=O)N(CC)c3ccccc31)C(C#N)=C(N)O2 (centres unmarked),-6.38
14,CCN(CC)S(=O)(=O)c1ccc(N2CCCC2)c(NC(=O)c2ccccc2OC)c1,-65.7
15,CCOC(=O)c1cnn(C)c1NC(=O)c1ccc(Cl)cc1Cl,-24.5
16,Cc1ccc(C(CC(=O)N2CCCC2)c2ccccc2)c(O)c1C (centres unmarked),-57.9
17,O=C(OCC#CCSc1nnc(-c2ccccc2)o1)c1cccs1,-17.7
18,Cc1ccc(C(C)C)c(OCCCN2C(=O)NC(C)(C)C2=O)c1,-14.3
19,O=C(CSc1nnc(SCc2ccccc2)s1)N/N=C/C=C\c1ccco1,9.17
20,COc1ccccc1N(C(=O)CCl)c1cn(C(C)=O)c2ccccc12,-10.6
21,CC[N+](C)(CC)CC(O)COCC1COc2ccccc2O1.[I-] (centres unmarked),1.73
22,COc1ccc(NC(=O)CCC(=O)Nc2ccc3nc(N4CCOCC4)cc(C)c3c2)c(OC)c1,16.5
23,COc1ccc(S(=O)(=O)N2CCOCC2)cc1NC(=O)c1cccc2c(=O)c(C)c(-c3ccccc3)oc12,-32.9
24,Cc1cc(NCc2ccccn2)ccc1Br,-16.5
25,CCOC(=O)C1(CCOc2ccccc2)CCN(Cc2ccc(CO)o2)CC1,-73.8

# — publication PMC4336329 (PLoS ONE, 2015)
